We go through 46 compounds from PubChem BioAssay AID1851 (National Center for Advancing Translational Sciences (NCATS), 2009).

The structures appear in SMILES notation. About 5,700 (36%) of roughly 16,000 compounds were called active. Another 24% or so got no clear call; they are omitted. Some of the results follow. A number with no mark means an inactive call. Calls follow the shape of the dose curve; as a rule, active = well fitted curve in the direction sought with a large enough effect; inconclusive = small, poorly fitted or top-dose-only effect, or effect the other way; inactive = no such curve, though single readings can be large or run the other way.
% is scaled to controls: 0 for no effect and ±100 for the full control effect.

Chain of Cytochrome P450 1A2 (Homo sapiens) (P05177 whole entry, looked up): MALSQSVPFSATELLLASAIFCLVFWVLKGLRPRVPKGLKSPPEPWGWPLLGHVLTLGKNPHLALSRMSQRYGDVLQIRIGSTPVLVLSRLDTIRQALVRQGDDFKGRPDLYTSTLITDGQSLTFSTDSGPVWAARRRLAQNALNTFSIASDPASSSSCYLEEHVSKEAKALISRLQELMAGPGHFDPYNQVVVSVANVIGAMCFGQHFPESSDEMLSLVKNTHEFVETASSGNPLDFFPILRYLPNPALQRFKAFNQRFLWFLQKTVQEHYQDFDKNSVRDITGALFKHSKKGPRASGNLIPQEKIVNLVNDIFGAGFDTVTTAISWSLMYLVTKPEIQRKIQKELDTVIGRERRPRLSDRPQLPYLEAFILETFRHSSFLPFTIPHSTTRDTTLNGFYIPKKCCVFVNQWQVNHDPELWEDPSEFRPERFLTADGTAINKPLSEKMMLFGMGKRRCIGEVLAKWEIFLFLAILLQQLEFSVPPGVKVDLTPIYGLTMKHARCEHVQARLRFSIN

This assay addresses Cytochrome P450 1A2 (Homo sapiens) (UniProt P05177). Put plainly: Cytochrome panel assay with activity outcomes. Particulars: recombinant CYP, pro-luciferin dealkylation, luminescence, p450-cyp1a2; series mostly up to 57.1 µM; activity, negative = inhibition: at the top concentration.
Regarding `Cc1cc(C)n(Cc2ccc(NC(=O)c3ccc(COc4ccccc4Br)cc3)cc2)n1`, the “activity, negative = inhibition” value is 17.9%. In the case of `O=C(CSCc1ccc(Cl)cc1)Nc1nccs1`, the concentration at half-maximal activity (AC50) is 178 nM (active).

Take `O=C(O)/C=C1\NC(=O)c2ccccc21`: the “activity, negative = inhibition” value is 8.34%. Regarding `CCn1c(CCCc2nc3c([nH]2)c(=O)n(C)c(=O)n3C)nc2c1c(=O)n(C)c(=O)n2C`, the activity, negative = inhibition was -16.7% [at 2.29 µM].

Take `O=C(O)[C@@H]1[C@H](C(=O)O)[C@H]2C(=O)C=C[C@H]1N2Cc1ccccc1`: the activity, negative = inhibition was -3.91% [at 2.29 µM]. As to `COCCNc1ccnc(-c2ccccc2CN(C)C)n1`, the half-maximal activity concentration (AC50) was 5010 nM (active). With `O=[N+]([O-])c1ccc(N2CCCC2)cc1NCc1ccccc1`, the half-maximal activity concentration (AC50) was 794 nM (active).

In the case of `Cc1noc(NS(=O)(=O)c2cccc3c(N(C)C)cccc23)c1C`, the “activity, negative = inhibition” value is -11.1%. In the case of `COc1ccc(CN2C(=O)c3ccccc3C(/C=N\OCc3ccc(F)cc3)C2=O)cc1` (stereo unspecified), the AC50 was 12600 nM (active).

For the compound `COCCNc1ccnc(-c2ccccc2C)n1`, the concentration at half-maximal activity (AC50) was 12600 nM (active).

As to `O=C(CSCc1ccc(Cl)cc1)Nc1ccc2c(c1)OCCO2`, the AC50 is 17800 nM (active). As for `O=S(=O)(O)c1nc2ccccc2n1Cc1ccccc1`, the “activity, negative = inhibition” value was -14.6%. The same measure, in the same setting: under `O=C(Nc1ccccc1N1CCOCC1)c1ccc([N+](=O)[O-])cc1` stands -29.5%. Turning to `O=C1C2C3C=CC([C@@H]2C(=O)N1C1CCCCC1)[C@H]1C(=O)N(C2CCCCC2)C(=O)C31` (stereo partly specified), the “activity, negative = inhibition” value was 20.9%.

Turning to `CN(C)c1ncc2nc(-c3ccccc3)c(=O)n(C)c2n1`, the AC50 is 1000 nM (active).

Turning to `Cc1nn(C(C)C(=O)Nc2sc3c(c2C#N)CCCC3)c(C)c1[N+](=O)[O-]` (stereo unspecified), the AC50 was 3550 nM (active). Regarding `CCOc1cc(C2NN=C(c3ccccc3)S2)ccc1OCc1ccccc1Cl` (stereo unspecified), the AC50 was 3160 nM (active).

On to `CN(C)c1ncc2nc(-c3ccc(F)cc3)c(=O)n(C)c2n1`, for which the AC50 was 1580 nM (active).

As for `CN(C)c1ncc2nc(-c3ccc(Cl)cc3)c(=O)n(C)c2n1`, the concentration at half-maximal activity (AC50) was 1580 nM (active).

For `CS(=O)(=O)N1CCN(c2ccc([N+](=O)[O-])c(NCc3ccccc3)c2)CC1`, the AC50 was 12600 nM (active).

In the case of `O=[N+]([O-])c1cc(C(F)(F)F)ccc1NCCCCNS(=O)(=O)c1ccc2ccccc2c1`, the “activity, negative = inhibition” value was -31.8%. For `CCCCOc1ccc(-c2nnn(CC(=O)c3c[nH]c4ccccc34)n2)cc1`, the “activity, negative = inhibition” value is 9.73%.

For the compound `CCOC(=O)c1c(NC(C)=O)sc2c(OC)cccc12`, the AC50 is 316 nM (active).

In the case of `CN=C(NC#N)NCCSC[C@H]1N=CN=C1C`, the activity, negative = inhibition was -10.2% [at 25.6 µM]. On the same count and under the same terms, under `Cc1ccccc1C(=O)Nc1ccc(C(=O)NNC(=O)CCCOc2ccc(Cl)cc2Cl)cc1` stands -24.9%. `Cc1cc(C)c(-c2noc(C(=O)OC(C)(C)C)c2C(=O)OC(C)(C)C)c(C)c1`: the “activity, negative = inhibition” value is -10.5%. As to `CCCCSCc1nc2nc(Cl)c(Cl)nc2[nH]1`, the half-maximal activity concentration (AC50) was 3160 nM (active). `CCOC(=O)C1CCCN(C(=O)C2CCN(S(=O)(=O)N3CCC4(CC3)OCCO4)CC2)C1` (stereo unspecified): the “activity, negative = inhibition” value is -7.11%. Consider `COc1ccc(C(C(=O)NC2CCCC2)N(Cc2ccc(F)cc2)C(=O)c2ccn[nH]2)cc1OC` (stereo unspecified), for which the “activity, negative = inhibition” value was -9.89%. As for `COc1ccc(C(=O)OC(C)CN2CCN(C)CC2)cc1OC` (stereo unspecified), the “activity, negative = inhibition” value was -9.56%. With `Cc1cc(=O)oc(C)c1C(=O)N1CCCCC1`, the “activity, negative = inhibition” value was 2.37%.

Consider `N#Cc1ccc(Oc2nc(C(N)=O)cc(-c3ccccc3)n2)cc1`, for which the AC50 was 2000 nM (active). As to `CO[C@H]1COC(=O)C/C=C\[C@H](C)COC(=O)[C@@H](OCc2ccccc2)/C=C\[C@@H]1C`, the activity, negative = inhibition was -6.26% [at 11.4 µM].

For the compound `CCCCN(Cc1ccccc1)C(=O)c1cnc2n(c1=O)CCS2`, the “activity, negative = inhibition” value was -4.2%. Turning to `COC(=O)N1CCC2(CCN(C(=O)Nc3ccccc3)CC2)CC1`, the “activity, negative = inhibition” value was -5.21%. Take `Cc1occc1C(=O)NNC(=O)c1ccc(F)cc1`: the “activity, negative = inhibition” value was -12.3%. As for `CN(Cc1ccco1)c1ccnc(-c2cccc(NS(C)(=O)=O)c2)n1`, the half-maximal activity concentration (AC50) is 1260 nM (active). Take `Cc1ccc(CSc2nnc(-c3ccncc3)n2CC2CCCO2)cc1` (stereo unspecified): the “activity, negative = inhibition” value was -21.2%. On to `Cc1cccc(Nc2ccncc2S(=O)(=O)NC(=O)NC(C)C)c1`, for which the activity, negative = inhibition is -15.6% [at 25.6 µM]. In the case of `CN1CCc2c(c3c(n2C)CCN(C)[C@H]3c2ccccc2F)[C@@H]1c1ccccc1F`, the “activity, negative = inhibition” value is 10.4%.

As for `Cc1ccc(NC(=O)c2cc([N+](=O)[O-])ccc2NCc2cccnc2)cc1Cl`, the half-maximal activity concentration (AC50) was 126 nM (active).

`CC(=O)O[C@]12CC[N@+]3(C)CCCC[C@@H]3[C-]1Nc1ccccc12`: the activity, negative = inhibition was -11% [at 11.4 µM]. Regarding `CN(C)c1ccnc(-c2cccc(NS(C)(=O)=O)c2)n1`, the AC50 was 1580 nM (active). In the case of `C/C(=N\NC(=O)CSCc1ccc(Cl)cc1)c1ccc2c(c1)OCCO2`, the AC50 is 7940 nM (active). As for `COC(=O)c1ccc(C(=O)OC)c(NC(=O)CSCc2ccc(Br)cc2)c1`, the half-maximal activity concentration (AC50) was 891 nM (active). For `CC(C)c1ccc(CNc2cc(N3CCCC3)ccc2[N+](=O)[O-])cc1`, the concentration at half-maximal activity (AC50) was 3160 nM (active).
